Source: PubChem (several laboratories)
aSyn UTR inh = 5' untranslated region of α-synuclein, MLPCN primary screen; AID 1813; alpha-synuclein 5'UTR reporter, inhibitor activity; hit rate 0.82% among 300,000; inhibition, % (tested at 7.5 µM); in the data active means inhibition above about 60%; inconclusive means no clear call, values can overlap the other calls;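 further: H4 neuroglioblastoma cells stably carrying SNCA 5'UTR luciferase fusion; 0% = DMSO wells and 100% = positive control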
Ba/F3 V617F tox = lowers viability of Ba/F3 cells expressing EpoR and JAK2V617F; ATP luminescence; inhibition, % at 5.6 µM; hit rate 1.1% among 220,000; AID 1446;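 active means inhibition above the campaign mean plus 3 SD over all tested compounds, cut at about 24% in these data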;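 further: cytokine-independent growth of Ba/F3 cells driven by EpoR plus mutant JAK2; 0% = DMSO-treated cells and 100% = JAK inhibitor I control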
APP 5UTR inh = APP translation inhibition; hit rate 0.82% among 190,000; AID 1285; inhibition, % at 2 µM; SH-SY5Y APP 5'UTR-luciferase reporter, luminescence;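 active means inhibition above a set limit, derived from the sample mean plus 3 SD, cut at about 45% in these data; inconclusive means one replicate passes the limit while the other fails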
BaF3 tox = reduces parental Ba/F3 cell viability, JAK2V617F counter-screen. CellTiter-Glo ATP luminescence. inhibition, % at 5.6 µM. hit rate 1.1% among 220,000. AID 1486;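 active means inhibition above a per-campaign cutoff, the mean inhibition of all tested compounds plus 3 SD, cut at about 27% in these data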;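 further: 0% = DMSO wells and 100% = JAK Inhibitor I control wells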
IEC-6 cytotox = IEC-6 cytotoxicity, counter-screen for KLF5 inhibitors; hit rate 0.78% among 290,000; luminescence viability; inhibition, % at 5 µM;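 further: 0% = plate median of test compound wells and 100% = cytotoxic reference compound wells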
KLF5 inhibitor = suppresses KLF5 promoter-driven expression | inhibition, % at 5 µM | hit rate 0.23% among 290,000 | AID 1700 | DLD-1 KLF5 promoter-luciferase reporter, luminescence;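 active means inhibition above a per-plate limit of that plate's mean compound inhibition plus 3 SD, cut at about 60% in these data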;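 further: 0% = DMSO wells and 100% = LY294002 at 200 µM; higher means less KLF5 promoter-driven luciferase light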
IEC-6 cytotox cf = IEC-6 cytotoxicity, confirmation assay; IEC-6 rat intestinal epithelial viability, luminescence; AID 1907; shares compounds with IEC-6 cytotox; hit rate 63% among 1,900; inhibition, % at 5 µM;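 further: 0% = vehicle and 100% = reference cytotoxic drug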
* = called active by the depositor. Shown are actives, neighbours in structure and some others; about 2.2% of the full set was active somewhere. Unless noted, no stated cut-off is given here; in the data, active means inhibition above about 22%; inactive means the rest.

Results for CCOc1cc(S(=O)(=O)NCc2ccncc2)ccc1Cl ?
aSyn UTR inh: 10; Ba/F3 V617F tox: 64*; APP 5UTR inh: 2; BaF3 tox: 84*; IEC-6 cytotox: 24*; KLF5 inhibitor: -6; IEC-6 cytotox cf: 20

How did CC(=O)CC1OC(=O)C(Br)=C1NCc1ccccc1 (centres undefined) do in these assays?
aSyn UTR inh: 1; Ba/F3 V617F tox: 75*; APP 5UTR inh: 71*; BaF3 tox: 28*; IEC-6 cytotox: 34*; KLF5 inhibitor: -28; IEC-6 cytotox cf: 9

How did C=CCc1cccc([C@@H]2[C@@H](C)CC[C@H]3C(=O)N4[C@@H](c5cc(OC)c(OC)c(OC)c5)c5[nH]c6ccccc6c5C[C@H]4C(=O)N23)c1 do in these assays?
aSyn UTR inh: 31; Ba/F3 V617F tox: -4; APP 5UTR inh: -3; BaF3 tox: -1; IEC-6 cytotox: 34*; KLF5 inhibitor: 35; IEC-6 cytotox cf: 9

Results for COc1ccccc1Nc1c2ccccc2nc2ccccc12 ?
aSyn UTR inh: -45; IEC-6 cytotox: 28*; KLF5 inhibitor: -1; IEC-6 cytotox cf: 13

How did c1ccc(CNc2c3ccccc3nc3ccccc23)cc1 do in these assays?
aSyn UTR inh: -332; IEC-6 cytotox: 26*; KLF5 inhibitor: -4; IEC-6 cytotox cf: 16

Results for CC(=O)C1CCC2C3CCC4=CC(=O)CC[C@]4(C)[C@@]3(F)C(O)C[C@]12C (some centres undefined) ?
aSyn UTR inh: -15; Ba/F3 V617F tox: 11; BaF3 tox: -5; IEC-6 cytotox: 12; KLF5 inhibitor: -29

How did Cc1ccc(CN2C(=O)CSC(C)C2=O)cc1 (centres undefined) do in these assays?
aSyn UTR inh: 9; IEC-6 cytotox: 1; KLF5 inhibitor: -7

What do the screens show for `COc1cc2c(cc1OC)C(c1cccs1)N(C(=O)c1cccnc1)CC2` (centres undefined)?
aSyn UTR inh: -12; Ba/F3 V617F tox: 46*; APP 5UTR inh: 45*; BaF3 tox: 46*; IEC-6 cytotox: 46*; KLF5 inhibitor: 40; IEC-6 cytotox cf: 34*

How did O=C1CC(c2ccccc2)CC(O)=C1C=NCc1ccccc1Cl (centres undefined) do in these assays?
aSyn UTR inh: -6; Ba/F3 V617F tox: 43*; APP 5UTR inh: 61*; BaF3 tox: 29*; IEC-6 cytotox: 31*; KLF5 inhibitor: 51; IEC-6 cytotox cf: 30*

What do the screens show for `COc1ccc(-c2oc3cccnc3c2C#CCO)cc1`?
aSyn UTR inh: 11; IEC-6 cytotox: 29*; KLF5 inhibitor: -17; IEC-6 cytotox cf: 16

Results for CC(C)OC(=O)Nc1ccc2c(c1)N(C(=O)N1CCN(C)CC1)c1ccccc1CC2 ?
aSyn UTR inh: -62; Ba/F3 V617F tox: 25*; BaF3 tox: 29*; IEC-6 cytotox: 35*; KLF5 inhibitor: -55; IEC-6 cytotox cf: 21

How did O=C(c1cccc(N2CCCC2=O)c1)N1CCN(c2cccc(Cl)c2)CC1 do in these assays?
aSyn UTR inh: 12; IEC-6 cytotox: 44*; KLF5 inhibitor: 13; IEC-6 cytotox cf: 17

What do the screens show for `COc1ccc(OC)c(N/C(C)=C/C(=O)c2ccccc2)c1`?
aSyn UTR inh: -113; Ba/F3 V617F tox: -2; APP 5UTR inh: -77; BaF3 tox: -1; IEC-6 cytotox: -16; KLF5 inhibitor: -32

What do the screens show for `CCOC(=O)Nc1ccc2c(c1)N(C(=O)CCN(CC)CC)c1ccccc1CC2`?
aSyn UTR inh: 6; IEC-6 cytotox: 5; KLF5 inhibitor: -21

What do the screens show for `COc1ccc(N2CCN(C(=O)Cc3ccc(Cl)cc3)CC2)cc1`?
aSyn UTR inh: -14; IEC-6 cytotox: -4; KLF5 inhibitor: -8

How did O=C(Nc1ccc2nc3n(c(=O)c2c1)CCCCC3)c1cc([N+](=O)[O-])ccc1F do in these assays?
aSyn UTR inh: -42; IEC-6 cytotox: 62*; KLF5 inhibitor: 10; IEC-6 cytotox cf: 16

Results for Nc1nc(Nc2ccccc2F)nc(N2CCCC2)c1[N+](=O)[O-] ?
aSyn UTR inh: -131; IEC-6 cytotox: 23*; KLF5 inhibitor: -16; IEC-6 cytotox cf: 22*

How did CCOc1ccc2[nH]c(C(=O)N/N=C/c3ccccc3OC)cc2c1 do in these assays?
aSyn UTR inh: -116; IEC-6 cytotox: 48*; KLF5 inhibitor: 60; IEC-6 cytotox cf: 14

How did Cc1ccc(NC2=C/C(=N/S(=O)(=O)c3cccs3)c3ccccc3C2=O)cc1C do in these assays?
aSyn UTR inh: -155; Ba/F3 V617F tox: 3; APP 5UTR inh: -40; BaF3 tox: 3; IEC-6 cytotox: -3; KLF5 inhibitor: -19

How did COc1cc2c(cc1OC)C(C)N(C(=O)Nc1ccccc1)CC2 (centres undefined) do in these assays?
aSyn UTR inh: -32; IEC-6 cytotox: 63*; KLF5 inhibitor: 60; IEC-6 cytotox cf: 50*

Results for COc1ccc(C2NC(=O)N(CCCC(=O)O)C(C)=C2C(=O)OCc2ccccc2)cc1 (centres undefined) ?
aSyn UTR inh: 16

Results for CCCn1c(NC(=O)CN2C(=O)NC3(CCCCC3)C2=O)nc2ccccc21 ?
aSyn UTR inh: 2

How did CC(C)(C)OC(=O)N1CCC(c2c(C(=O)NCC3CCN(C4CCCC4)C3)cnn2-c2ccc(F)cc2)CC1 (centres undefined) do in these assays?
aSyn UTR inh: 9; IEC-6 cytotox: -2; KLF5 inhibitor: -4

What do the screens show for `COc1cc(OC)cc(C(=O)N2CC(=O)Nc3ccccc32)c1`?
aSyn UTR inh: 31; IEC-6 cytotox: 74*; KLF5 inhibitor: 52; IEC-6 cytotox cf: 56*

What do the screens show for `CCC(C)NC(=O)C1CCCN1S(=O)(=O)c1ccc(Cl)cc1` (centres undefined)?
aSyn UTR inh: -11; Ba/F3 V617F tox: -2; APP 5UTR inh: -6; BaF3 tox: 1; IEC-6 cytotox: 4; KLF5 inhibitor: 18

What do the screens show for `CN1CCN(c2ccc(-c3cccc(NC(=O)COc4ccc(Cl)cc4Cl)c3)nn2)CC1`?
aSyn UTR inh: -19

What do the screens show for `CCC(=O)Nc1nc2ccccc2n1Cc1ccccc1`?
aSyn UTR inh: 19; Ba/F3 V617F tox: -3; APP 5UTR inh: 29; BaF3 tox: 4; IEC-6 cytotox: 11; KLF5 inhibitor: 0

Results for O=C(NCCCCNC(=O)c1ccc(Cl)s1)c1ccc(Cl)s1 ?
aSyn UTR inh: 3; Ba/F3 V617F tox: -4; APP 5UTR inh: -1; BaF3 tox: 0; IEC-6 cytotox: -1; KLF5 inhibitor: -28
